What all share (test): DAPPL (digital affinity profiling via proximity ligation, sequencing); 10 mM Tris-HCl pH 7.5, 50 mM NaCl, 1 mM DTT, 4% glycerol, room temperature, 30 min; GST-TFs on glutathione beads, 16-mer random dsDNA library, 0.1% formaldehyde crosslink after washing; high values mean tight binding
In one assay the target is T1, FLI1 (Homo sapiens, UniProt Q01543 1-452).
T1 sequence: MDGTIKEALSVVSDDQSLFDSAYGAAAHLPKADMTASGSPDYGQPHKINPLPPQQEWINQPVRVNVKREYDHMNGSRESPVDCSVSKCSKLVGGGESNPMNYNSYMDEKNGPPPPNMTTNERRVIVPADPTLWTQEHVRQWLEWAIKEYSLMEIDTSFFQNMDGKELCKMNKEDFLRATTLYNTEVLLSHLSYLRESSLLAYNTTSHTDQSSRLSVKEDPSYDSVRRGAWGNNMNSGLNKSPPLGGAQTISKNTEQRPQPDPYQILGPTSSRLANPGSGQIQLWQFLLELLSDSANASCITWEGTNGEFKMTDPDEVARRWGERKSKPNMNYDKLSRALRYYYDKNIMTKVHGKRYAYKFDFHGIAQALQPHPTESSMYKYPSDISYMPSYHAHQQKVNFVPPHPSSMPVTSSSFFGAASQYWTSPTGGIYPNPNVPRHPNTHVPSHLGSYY
Particulars: protein: recombinant; tags: N-terminal GST; dsDNA, one strand shown. Put shortly:
(§1)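 Pools were built from human transcription factors expressed in yeast as GST fusions, captured on glutathione beads and DNA-barcoded, along with a tag-only sample. Incubation with 200 nmole of a 16-mer random double-stranded DNA library lasted 30 min at room temperature in Tris/NaCl/DTT/glycerol buffer, and was followed by washing, 0.1% formaldehyde crosslinking, proximity ligation, PCR amplification and Illumina NextSeq500 sequencing. Binding signal is the quotient of each hexamer's read frequency for a factor and its frequency for the tag-only sample.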

The target of a further assay is T2, ELK1 (Homo sapiens, UniProt P19419 1-428).
T2 sequence: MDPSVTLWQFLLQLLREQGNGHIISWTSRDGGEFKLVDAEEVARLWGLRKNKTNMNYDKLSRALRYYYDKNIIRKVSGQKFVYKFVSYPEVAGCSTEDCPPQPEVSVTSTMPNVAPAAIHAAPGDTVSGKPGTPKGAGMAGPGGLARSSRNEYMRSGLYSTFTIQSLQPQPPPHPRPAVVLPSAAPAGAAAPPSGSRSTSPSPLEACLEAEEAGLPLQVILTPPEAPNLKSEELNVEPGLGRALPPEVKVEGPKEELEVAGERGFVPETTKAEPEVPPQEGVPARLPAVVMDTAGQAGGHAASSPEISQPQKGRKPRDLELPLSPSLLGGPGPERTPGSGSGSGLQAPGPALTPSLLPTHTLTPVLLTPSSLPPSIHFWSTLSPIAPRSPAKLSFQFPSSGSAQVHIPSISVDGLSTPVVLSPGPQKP
Particulars: protein: recombinant; tags: N-terminal GST; dsDNA, one strand shown. The gist of the method:
as §1

The target in the next assay is T3, GABPA (Homo sapiens, UniProt Q06546 1-454).
T3 sequence: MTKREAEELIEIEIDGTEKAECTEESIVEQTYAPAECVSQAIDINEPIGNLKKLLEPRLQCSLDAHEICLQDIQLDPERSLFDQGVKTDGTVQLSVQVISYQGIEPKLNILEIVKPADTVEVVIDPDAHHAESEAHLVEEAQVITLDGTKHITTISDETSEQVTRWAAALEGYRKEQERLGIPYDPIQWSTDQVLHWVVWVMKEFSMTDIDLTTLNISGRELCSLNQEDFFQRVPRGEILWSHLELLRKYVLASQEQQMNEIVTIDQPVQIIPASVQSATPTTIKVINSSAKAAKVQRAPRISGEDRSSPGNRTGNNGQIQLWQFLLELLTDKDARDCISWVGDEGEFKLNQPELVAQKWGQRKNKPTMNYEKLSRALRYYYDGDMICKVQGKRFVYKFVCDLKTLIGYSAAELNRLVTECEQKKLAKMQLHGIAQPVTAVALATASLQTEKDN
To be noted: protein: recombinant; tags: N-terminal GST; dsDNA, one strand shown. Put shortly: as §1

A further assay addresses T4, ERG (Homo sapiens, UniProt P11308 1-479).
T4 sequence: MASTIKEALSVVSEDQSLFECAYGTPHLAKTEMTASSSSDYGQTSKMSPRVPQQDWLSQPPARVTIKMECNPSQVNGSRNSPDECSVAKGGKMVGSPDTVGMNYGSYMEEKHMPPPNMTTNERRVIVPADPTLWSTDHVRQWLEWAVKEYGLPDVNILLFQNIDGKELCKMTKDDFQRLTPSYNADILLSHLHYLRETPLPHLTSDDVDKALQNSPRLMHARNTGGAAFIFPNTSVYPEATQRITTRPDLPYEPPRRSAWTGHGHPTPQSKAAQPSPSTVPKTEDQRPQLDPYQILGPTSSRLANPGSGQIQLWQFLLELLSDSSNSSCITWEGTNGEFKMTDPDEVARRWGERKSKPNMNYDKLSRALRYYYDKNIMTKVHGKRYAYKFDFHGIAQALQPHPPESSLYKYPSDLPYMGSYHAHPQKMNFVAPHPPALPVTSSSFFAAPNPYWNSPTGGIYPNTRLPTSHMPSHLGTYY
Particulars: protein: recombinant; tags: N-terminal GST; dsDNA, one strand shown. The gist of the method:
as §1

In a further assay the target is ELF1 (Homo sapiens, UniProt P32519 1-619). Particulars: protein: recombinant; tags: N-terminal GST; dsDNA, one strand shown. The gist of the method:
as §1

In a further assay the target is T5, EHF (Homo sapiens, UniProt Q9NZC4 1-300).
T5 sequence: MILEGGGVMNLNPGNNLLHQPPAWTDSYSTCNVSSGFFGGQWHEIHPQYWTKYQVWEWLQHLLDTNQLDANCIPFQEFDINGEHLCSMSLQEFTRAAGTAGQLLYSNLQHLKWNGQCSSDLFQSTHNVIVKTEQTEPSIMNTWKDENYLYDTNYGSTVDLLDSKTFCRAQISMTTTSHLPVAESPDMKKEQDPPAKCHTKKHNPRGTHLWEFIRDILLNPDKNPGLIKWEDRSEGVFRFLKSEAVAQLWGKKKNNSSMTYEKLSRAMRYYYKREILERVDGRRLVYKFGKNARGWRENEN
To be noted: protein: recombinant; tags: N-terminal GST; dsDNA, one strand shown. The gist of the method: as §1

In the next assay the target is SPI1 (Homo sapiens, UniProt P17947 1-270). Particulars: protein: recombinant; tags: N-terminal GST; dsDNA, one strand shown. The gist of the method: as §1
A further assay addresses SPIB (Homo sapiens, UniProt Q01892 1-262). To be noted: protein: recombinant; tags: N-terminal GST; dsDNA, one strand shown. The gist of the method: as §1
Another assay deals with T6, ELK3 (Homo sapiens, UniProt P41970 1-407).
T6 sequence: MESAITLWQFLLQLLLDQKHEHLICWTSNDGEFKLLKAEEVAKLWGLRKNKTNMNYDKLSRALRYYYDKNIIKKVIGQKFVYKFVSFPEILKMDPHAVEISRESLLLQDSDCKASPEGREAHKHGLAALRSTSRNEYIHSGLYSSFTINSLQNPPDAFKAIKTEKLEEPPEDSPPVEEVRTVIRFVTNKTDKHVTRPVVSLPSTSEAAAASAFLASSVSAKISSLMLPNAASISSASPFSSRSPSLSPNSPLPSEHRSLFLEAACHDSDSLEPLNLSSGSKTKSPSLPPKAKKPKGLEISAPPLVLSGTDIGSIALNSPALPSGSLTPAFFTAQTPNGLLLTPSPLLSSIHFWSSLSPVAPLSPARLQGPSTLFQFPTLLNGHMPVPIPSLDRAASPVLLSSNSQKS
Particulars: protein: recombinant; tags: N-terminal GST; dsDNA, one strand shown. Put shortly:
as §1

Another assay addresses T7, FEV (Homo sapiens, UniProt Q99581 1-238).
T7 sequence: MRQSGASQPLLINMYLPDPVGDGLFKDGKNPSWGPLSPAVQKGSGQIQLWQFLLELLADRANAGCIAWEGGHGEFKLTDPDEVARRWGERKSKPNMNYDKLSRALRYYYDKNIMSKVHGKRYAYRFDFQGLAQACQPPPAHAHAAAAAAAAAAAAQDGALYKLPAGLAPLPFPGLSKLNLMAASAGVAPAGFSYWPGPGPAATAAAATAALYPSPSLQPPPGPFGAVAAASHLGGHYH
To be noted: protein: recombinant; tags: N-terminal GST; dsDNA, one strand shown. The gist of the method: as §1

For another assay, the target named is ETV5 (Homo sapiens, UniProt P41161 1-510). Particulars: protein: recombinant; tags: N-terminal GST; dsDNA, one strand shown. The gist of the method: as §1
In the next assay the target is HSF1 (Homo sapiens, UniProt Q00613 1-529). To be noted: protein: recombinant; tags: N-terminal GST; chain copies: 3; dsDNA, one strand shown. The gist of the method: as §1
The target in the next assay is T8, SPIC (Homo sapiens, UniProt Q8N5J4 1-248).
T8 sequence: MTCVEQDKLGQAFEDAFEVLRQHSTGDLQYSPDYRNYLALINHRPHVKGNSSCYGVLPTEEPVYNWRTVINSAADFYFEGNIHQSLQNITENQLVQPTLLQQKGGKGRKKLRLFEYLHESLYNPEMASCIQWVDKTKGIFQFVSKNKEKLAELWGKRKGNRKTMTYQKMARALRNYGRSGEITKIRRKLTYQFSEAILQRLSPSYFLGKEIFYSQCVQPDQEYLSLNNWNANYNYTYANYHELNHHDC
Particulars: protein: recombinant; tags: N-terminal GST; dsDNA, one strand shown. The gist of the method: as §1

For a further assay, the target named is ELF4 (Homo sapiens, UniProt Q99607 1-663). Particulars: protein: recombinant; tags: N-terminal GST; dsDNA, one strand shown. The gist of the method:
as §1

The next assay addresses T9, ELK4 (Homo sapiens, UniProt P28324-2 1-405).
T9 sequence: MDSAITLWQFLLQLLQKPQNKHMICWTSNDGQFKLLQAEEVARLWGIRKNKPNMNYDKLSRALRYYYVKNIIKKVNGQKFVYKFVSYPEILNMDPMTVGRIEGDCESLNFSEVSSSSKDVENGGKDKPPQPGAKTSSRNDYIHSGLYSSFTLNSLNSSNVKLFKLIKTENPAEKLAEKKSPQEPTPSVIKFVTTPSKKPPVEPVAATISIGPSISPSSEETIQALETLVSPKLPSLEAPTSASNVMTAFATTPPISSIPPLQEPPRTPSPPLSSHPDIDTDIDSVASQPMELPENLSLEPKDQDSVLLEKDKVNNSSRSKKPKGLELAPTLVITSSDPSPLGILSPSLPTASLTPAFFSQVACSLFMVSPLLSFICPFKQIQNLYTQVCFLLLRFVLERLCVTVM
Particulars: protein: recombinant; tags: N-terminal GST; dsDNA, one strand shown. Put shortly:
as §1

The next assay deals with T10, ETV2 (Homo sapiens, UniProt O00321 1-342).
T10 sequence: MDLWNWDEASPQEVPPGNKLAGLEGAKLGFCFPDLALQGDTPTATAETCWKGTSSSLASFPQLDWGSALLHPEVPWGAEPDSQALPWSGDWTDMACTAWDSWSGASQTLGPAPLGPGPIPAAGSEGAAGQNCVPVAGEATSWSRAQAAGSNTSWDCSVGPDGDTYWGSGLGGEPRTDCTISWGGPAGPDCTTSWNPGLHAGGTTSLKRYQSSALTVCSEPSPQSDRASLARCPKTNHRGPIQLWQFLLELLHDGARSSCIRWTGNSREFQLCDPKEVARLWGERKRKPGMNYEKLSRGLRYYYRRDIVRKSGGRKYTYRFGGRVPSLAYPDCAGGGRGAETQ
Particulars: protein: recombinant; tags: N-terminal GST; dsDNA, one strand shown. Put shortly: as §1

For the next assay, the target named is T11, ELF3 (Homo sapiens, UniProt P78545 1-371).
T11 sequence: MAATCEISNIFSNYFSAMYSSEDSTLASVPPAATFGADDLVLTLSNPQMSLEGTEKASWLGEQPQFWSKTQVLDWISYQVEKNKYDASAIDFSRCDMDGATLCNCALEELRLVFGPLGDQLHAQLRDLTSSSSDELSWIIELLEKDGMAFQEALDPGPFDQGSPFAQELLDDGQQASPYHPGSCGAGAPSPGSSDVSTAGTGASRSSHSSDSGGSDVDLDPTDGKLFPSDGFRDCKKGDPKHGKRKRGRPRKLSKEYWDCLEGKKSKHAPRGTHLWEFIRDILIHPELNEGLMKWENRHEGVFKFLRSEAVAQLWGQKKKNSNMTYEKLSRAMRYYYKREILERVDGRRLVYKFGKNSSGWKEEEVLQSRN
To be noted: protein: recombinant; tags: N-terminal GST; dsDNA, one strand shown. The gist of the method:
as §1

The target of the next assay is CRX (Homo sapiens, UniProt O43186 1-299). Particulars: protein: recombinant; tags: N-terminal GST; dsDNA, one strand shown. The gist of the method:
as §1

A further assay concerns the target ETV1 (Homo sapiens, UniProt P50549 1-477). To be noted: protein: recombinant; tags: N-terminal GST; dsDNA, one strand shown. Put shortly: as §1

Sequence of HSF1 (Q00613 whole entry): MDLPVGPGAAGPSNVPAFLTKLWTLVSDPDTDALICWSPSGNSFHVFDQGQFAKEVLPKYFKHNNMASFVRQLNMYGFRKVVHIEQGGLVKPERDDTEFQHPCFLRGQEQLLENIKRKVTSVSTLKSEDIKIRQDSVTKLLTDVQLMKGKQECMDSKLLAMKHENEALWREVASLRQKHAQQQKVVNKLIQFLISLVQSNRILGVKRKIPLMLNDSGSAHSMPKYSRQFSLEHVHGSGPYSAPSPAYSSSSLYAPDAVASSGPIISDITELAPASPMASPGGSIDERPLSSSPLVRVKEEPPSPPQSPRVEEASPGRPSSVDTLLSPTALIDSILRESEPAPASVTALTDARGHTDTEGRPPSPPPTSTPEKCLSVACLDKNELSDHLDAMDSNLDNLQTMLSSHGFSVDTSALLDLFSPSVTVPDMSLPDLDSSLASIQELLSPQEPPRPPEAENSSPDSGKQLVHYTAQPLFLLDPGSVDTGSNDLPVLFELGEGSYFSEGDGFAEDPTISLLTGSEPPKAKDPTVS
Sequence of ELF1 (P32519 whole entry): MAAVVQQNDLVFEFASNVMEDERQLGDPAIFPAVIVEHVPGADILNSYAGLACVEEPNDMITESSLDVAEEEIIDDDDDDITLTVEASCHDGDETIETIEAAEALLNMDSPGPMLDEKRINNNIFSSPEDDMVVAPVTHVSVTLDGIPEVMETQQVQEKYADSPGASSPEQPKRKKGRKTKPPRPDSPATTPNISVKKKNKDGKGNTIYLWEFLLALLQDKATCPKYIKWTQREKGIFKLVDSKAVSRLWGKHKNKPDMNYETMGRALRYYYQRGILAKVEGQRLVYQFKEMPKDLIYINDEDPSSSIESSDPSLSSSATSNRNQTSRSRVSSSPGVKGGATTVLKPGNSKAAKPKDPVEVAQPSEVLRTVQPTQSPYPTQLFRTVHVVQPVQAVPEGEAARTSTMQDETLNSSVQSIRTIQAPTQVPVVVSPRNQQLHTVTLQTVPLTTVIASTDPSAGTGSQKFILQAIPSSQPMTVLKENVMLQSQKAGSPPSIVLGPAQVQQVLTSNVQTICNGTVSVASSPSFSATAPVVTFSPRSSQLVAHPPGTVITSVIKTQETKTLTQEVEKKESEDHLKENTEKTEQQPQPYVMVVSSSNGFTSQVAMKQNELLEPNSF
Sequence of ETV5 (P41161 whole entry): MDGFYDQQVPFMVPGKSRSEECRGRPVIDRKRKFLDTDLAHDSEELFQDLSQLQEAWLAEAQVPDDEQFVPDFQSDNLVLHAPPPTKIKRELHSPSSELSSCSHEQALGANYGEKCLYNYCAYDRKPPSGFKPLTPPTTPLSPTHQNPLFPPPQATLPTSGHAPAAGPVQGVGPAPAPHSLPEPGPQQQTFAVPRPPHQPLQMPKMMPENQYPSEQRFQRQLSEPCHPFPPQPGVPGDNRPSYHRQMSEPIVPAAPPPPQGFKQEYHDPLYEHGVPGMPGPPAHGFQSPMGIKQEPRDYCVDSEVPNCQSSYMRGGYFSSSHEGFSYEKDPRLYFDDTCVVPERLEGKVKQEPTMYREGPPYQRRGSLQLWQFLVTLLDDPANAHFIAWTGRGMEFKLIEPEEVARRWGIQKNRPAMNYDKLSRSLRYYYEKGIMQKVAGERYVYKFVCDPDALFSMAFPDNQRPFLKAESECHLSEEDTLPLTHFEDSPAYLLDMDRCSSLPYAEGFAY
Sequence of ETV1 (P50549 whole entry): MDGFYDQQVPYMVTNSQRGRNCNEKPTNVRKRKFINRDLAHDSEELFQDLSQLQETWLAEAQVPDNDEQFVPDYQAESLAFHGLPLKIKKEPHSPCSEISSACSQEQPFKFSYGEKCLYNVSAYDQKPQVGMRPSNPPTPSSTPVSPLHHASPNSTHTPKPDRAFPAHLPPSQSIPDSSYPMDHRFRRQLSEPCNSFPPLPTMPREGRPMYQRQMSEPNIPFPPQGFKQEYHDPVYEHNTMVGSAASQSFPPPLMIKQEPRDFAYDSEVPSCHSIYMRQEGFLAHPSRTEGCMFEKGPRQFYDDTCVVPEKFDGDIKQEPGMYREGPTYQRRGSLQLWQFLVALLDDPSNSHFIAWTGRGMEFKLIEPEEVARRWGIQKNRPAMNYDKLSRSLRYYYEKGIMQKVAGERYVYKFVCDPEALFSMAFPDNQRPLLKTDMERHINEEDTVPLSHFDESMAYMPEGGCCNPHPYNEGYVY
Sequence of ELF4 (Q99607 whole entry): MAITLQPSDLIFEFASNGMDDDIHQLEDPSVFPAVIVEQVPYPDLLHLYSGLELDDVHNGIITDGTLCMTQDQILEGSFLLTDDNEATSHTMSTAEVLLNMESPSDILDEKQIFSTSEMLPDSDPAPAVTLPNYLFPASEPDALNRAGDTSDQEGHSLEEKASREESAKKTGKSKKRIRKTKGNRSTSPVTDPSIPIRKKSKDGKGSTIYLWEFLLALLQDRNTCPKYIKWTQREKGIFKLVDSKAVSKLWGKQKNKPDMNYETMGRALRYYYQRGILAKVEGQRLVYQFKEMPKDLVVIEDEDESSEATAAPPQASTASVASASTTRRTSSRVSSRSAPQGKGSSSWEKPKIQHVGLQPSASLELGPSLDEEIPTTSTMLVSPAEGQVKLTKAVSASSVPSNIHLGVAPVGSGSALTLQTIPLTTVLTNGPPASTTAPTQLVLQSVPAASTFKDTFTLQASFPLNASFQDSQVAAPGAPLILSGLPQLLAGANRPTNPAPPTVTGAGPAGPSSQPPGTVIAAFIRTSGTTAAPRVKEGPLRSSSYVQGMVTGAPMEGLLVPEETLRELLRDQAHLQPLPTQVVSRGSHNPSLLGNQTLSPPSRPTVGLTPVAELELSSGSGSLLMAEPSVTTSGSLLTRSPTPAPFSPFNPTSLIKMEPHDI
Sequence of SPIB (Q01892 whole entry): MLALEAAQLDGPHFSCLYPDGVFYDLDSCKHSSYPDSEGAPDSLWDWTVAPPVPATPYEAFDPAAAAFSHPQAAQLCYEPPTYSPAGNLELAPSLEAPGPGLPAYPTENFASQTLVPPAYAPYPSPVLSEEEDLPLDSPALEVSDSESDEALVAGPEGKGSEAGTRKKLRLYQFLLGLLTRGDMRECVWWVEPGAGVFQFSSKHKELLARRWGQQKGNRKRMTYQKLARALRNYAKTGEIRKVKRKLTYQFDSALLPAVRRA
Sequence of CRX (O43186 whole entry): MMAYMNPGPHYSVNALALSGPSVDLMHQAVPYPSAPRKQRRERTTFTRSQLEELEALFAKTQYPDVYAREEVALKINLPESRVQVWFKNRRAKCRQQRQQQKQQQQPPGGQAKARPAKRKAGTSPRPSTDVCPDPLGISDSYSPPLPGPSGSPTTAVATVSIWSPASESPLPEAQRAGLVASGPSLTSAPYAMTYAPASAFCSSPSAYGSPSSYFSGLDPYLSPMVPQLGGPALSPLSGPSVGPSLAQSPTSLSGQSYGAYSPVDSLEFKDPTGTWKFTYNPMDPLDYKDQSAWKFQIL

With ATACTC, the binding signal with FLI1 was 1.29 fold enrichment (6-mer frequency, TF over GST control); in the assay with ELK1, 1.32 fold enrichment (6-mer frequency, TF over GST control); with GABPA, 1.48 fold enrichment (6-mer frequency, TF over GST control); with ERG it was 1.3 fold enrichment (6-mer frequency, TF over GST control); with ELF1, 1.38 fold enrichment (6-mer frequency, TF over GST control); with EHF, 1.33 fold enrichment (6-mer frequency, TF over GST control). In addition, the binding signal with SPI1 is 1.26 fold enrichment (6-mer frequency, TF over GST control); with SPIB, 1.32 fold enrichment (6-mer frequency, TF over GST control); in the assay with ELK3, 1.3 fold enrichment (6-mer frequency, TF over GST control); with FEV, 1.27 fold enrichment (6-mer frequency, TF over GST control); with ETV5, 1.22 fold enrichment (6-mer frequency, TF over GST control); in the assay with HSF1, 1.41 fold enrichment (6-mer frequency, TF over GST control). Moreover, the binding signal was 1.42 fold enrichment (6-mer frequency, TF over GST control) in the assay with SPIC; 1.25 fold enrichment (6-mer frequency, TF over GST control) with ELF4; 1.23 fold enrichment (6-mer frequency, TF over GST control) with ELK4; 1.3 fold enrichment (6-mer frequency, TF over GST control) in the assay with ETV2; 1.23 fold enrichment (6-mer frequency, TF over GST control) with ELF3; 1.37 fold enrichment (6-mer frequency, TF over GST control) with CRX. The binding signal with ETV1 is 1.28 fold enrichment (6-mer frequency, TF over GST control).

Values taken from publication PMC7862700, “An all-to-all approach to the identification of sequence-specific readers for epigenetic DNA modifications on cytosine”.
